Measurements taken from PMC12431657, “Discovery and mechanistic insights of dibenzoylmethane as a broad spectrum inhibitor of coronavirus” (PLOS Pathogens, 2025).
Read-outs that look alike come from different tables or passages of the source. Out of some 3,300 compounds screened, about 60 (2%) showed an effect of 50% or more. The sample holds strong results, similar compounds and a random draw of the others, so the mix is not that of the screen.

Test system: HCoV-OC43
Design: species or system RD; HTS, protection from HCoV-OC43 induced cell death, luminescent cell viability (CellCounting-Lite 2.0), inhibition rate
Settings: 10 µM, inhibitor

Structure (SMILES): CCC(=O)O[C@H]1[C@H](O[C@@H]2[C@@H](C)[C@H](O[C@H]3C[C@@](C)(OC)[C@@H](O)[C@H](C)O3)[C@@H](C)C(=O)O[C@H](CC)[C@@](C)(O)[C@H](O)[C@@H](C)C(=O)[C@H](C)C[C@@]2(C)O)O[C@H](C)C[C@@H]1N(C)C [Erythromycin estolate, erythromycin estolate]
- OC43 Inhibition rate (24 h post infection, 1 h compound pre-incubation): 99.7%

Structure (SMILES): O=C1C=CC[C@@H]2[C@H]3CCC[N+]4([O-])CCC[C@@H](CN12)[C@@H]34 (stereo partly drawn) [Oxysophocarpine]
- OC43 Inhibition rate (24 h): -0.3%

Structure (SMILES): CC1(C)OC1COc1c2occc2cc2ccc(=O)oc12 (stereo not drawn) [Oxyimperatorin]
- OC43 Inhibition rate (24 h): 2.8%

Structure (SMILES): C[C@H]1CCCC(=O)CCC/C=C/c2cc(O)cc(O)c2C(=O)O1 [Zearalenone]
- OC43 Inhibition rate (24 h): 56.4%

Structure (SMILES): C[C@@H]1CC[C@@]2(NC1)O[C@H]1C[C@H]3[C@@H]4CC=C5C[C@@H](O[C@@H]6O[C@H](CO)[C@@H](O[C@@H]7O[C@@H](C)[C@H](O)[C@@H](O)[C@H]7O)[C@H](O)[C@H]6O)CC[C@]5(C)[C@H]4CC[C@]3(C)[C@H]1[C@@H]2C [Khasianine]
- OC43 Inhibition rate (24 h): 67.5%

Structure (SMILES): C[C@H]1CCC[C@@H](O)CCCCCc2cc(O)cc(O)c2C(=O)O1 [Beta-Zearalanol]
- OC43 Inhibition rate (24 h): 0%

Structure (SMILES): Oc1c(Br)cccc1Br [2,6-Dibromophenol]
- OC43 Inhibition rate (24 h): 1.1%

Structure (SMILES): CC(C)=CCC[C@H](C(=O)O)[C@H]1CC[C@]2(C)C3=C(CC[C@@]12C)[C@@]1(C)CCC(=O)C(C)(C)[C@H]1CC3 [β-Elemonic acid]
- OC43 Inhibition rate (24 h): -1.4%

Structure (SMILES): O=C1C([C@@H]2O[C@H](CO)[C@@H](O)[C@H](O)[C@H]2O)=C(O)/C(=C(O)/C=C/c2ccc(O)cc2)C(=O)C1(O)[C@@H]1O[C@H](CO)[C@@H](O)[C@H](O)[C@H]1O (stereo partly drawn) [Hydroxysafflor yellow A]
- OC43 Inhibition rate (24 h): 0.2%

Structure (SMILES): COc1cc2ccc(=O)oc2c2ccoc12 [Sphondin]
- OC43 Inhibition rate (24 h): 0.1%

Structure (SMILES): C[C@@H]1CC[C@@]2(OC1)O[C@H]1C[C@H]3[C@@H]4CC=C5C[C@@H](O[C@@H]6O[C@H](CO)[C@@H](O[C@@H]7O[C@@H](C)[C@H](O[C@@H]8O[C@@H](C)[C@H](O)[C@@H](O)[C@H]8O)[C@@H](O)[C@H]7O)[C@H](O)[C@H]6O[C@@H]6O[C@@H](C)[C@H](O)[C@@H](O)[C@H]6O)CC[C@]5(C)[C@H]4CC[C@]3(C)[C@H]1[C@@H]2C [Formosanin C]
- OC43 Inhibition rate (24 h): 5.5

Structure (SMILES): COc1cc([C@@H]2c3cc4c(cc3C(=O)[C@H]3COC(=O)[C@H]23)OCO4)cc(OC)c1OC [Podophyllotoxone]
- OC43 Inhibition rate (24 h): 4.4

Structure (SMILES): Cc1ccc(C=O)cc1 [p-Tolualdehyde]
- OC43 Inhibition rate (24 h): -0.1%

Structure (SMILES): C=C(C)[C@@H]1[C@H]2OC(=O)[C@@H]1[C@]1(O)C[C@H]3O[C@]34C(=O)O[C@H]2[C@]14C [Picrotoxinin]
- OC43 Inhibition rate (24 h): 0.5%

Structure (SMILES): Cc1c([C@H](C)[C@@H]2NC[C@@H](C)C[C@H]2O)ccc2c1C[C@H]1[C@H]2CC=C2C[C@@H](O[C@@H]3O[C@H](CO)[C@@H](O)[C@H](O)[C@H]3O)CC[C@@]21C [Veratrosine]
- OC43 Inhibition rate (24 h): 5.4%
